# Assay outcomes as filed in PubChem.
# Luc counter – Counterscreen for Luciferase (Kinase-Glo TM) Inhibition | Luciferin 4-monooxygenase (Photuris pensylvanica), Q27757 | Kinase-Glo luciferase, ATP luminescence, 8 min | Potency, µM (highest dose often 38.3 µM), for the others: top-dose activity change, negative = inhibition, hits mostly inhibitors | hit rate 0.28% among 200,000 | AID 1379, 2008; note: % is set by controls: 0 for no effect and ±100 for the full control effect; nearly all actives have a fitted effect of over 60% in size
#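 Substrate mix (final 50 mM imidazole pH 7.2, 50 mM KCl, 7 mM MgCl2, 10 uM ATP, 0.01% Tween 20, 0.05% BSA) plus pin-tool compound, then Kinase-Glo detection mix; 8 min ambient, luminescence read.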
# NPC1 prom act – qHTS Assay for NPC1 Promoter Activators; hit rate 2.4% among 320,000; Potency, µM (series often up to 9.22 µM), for inactives: at the highest dose activation, most hits filed as activators; Huh7 NPC1 promoter luciferase reporter, 24 h; note: % of control where 0% means no effect; nearly all actives have a fitted effect of over 60% in size
#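 Luciferase expression driven by the NPC1 promoter was measured in stably transfected Huh7 cells after a 24 h compound incubation, using a luciferase reagent and a luminescence read.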
# ELG1 genotox – qHTS screen for small molecules that induce genotoxicity in human embryonic kidney (HEK293T) cells expressing luciferase-tagged ELG1; HEK293T ELG1-luciferase reporter, luminescence, 16 h; Potency, µM (titrated, usually from 46 µM), for the others: top-dose activity change, positive = activation, most hits filed as activators; hit rate 1.3% among 330,000; note: % of control where 0% means no effect; nearly all actives have a fitted effect of over 60% in size
#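 Luminescence read-out: rising ELG1-luciferase signal, reflecting elevated ELG1 protein under genetic stress, flags genotoxic compounds. Cells were treated for 16 hr at 37 °C before ONE-Glo detection.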
# Rab9 promoter act – qHTS Assay for Rab9 Promoter Activators; hit rate 2.8% among 320,000; Potency, µM (titrated, usually from 9.22 µM), inactives show top-dose activation, negative = inhibition, most hits filed as activators; Huh7 Rab9 promoter-luciferase reporter, luminescence, 24 h; AID 485297, 2010; note: % of control where 0% means no effect; nearly all actives have a fitted effect of over 60% in size
#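 Steps: seed 1500 Huh7 Rab9-luc cells per well, rest 2 h at 37 °C; add compound in DMSO; incubate 24 h; add luciferase reagent, 10 min ambient; read luminescence.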
# SMN2 splice enh – qHTS Assay for Enhancers of SMN2 Splice Variant Expression; HEK293 SMN2-luciferase splicing reporter, luminescence, 30-36 h; Potency, µM (top dose mostly 46.1 µM), for inactives: at the top dose activity change, positive = activation, actives largely listed as activators; hit rate 2.8% among 210,000; AID 1458, 2008; note: % of control where 0% means no effect; nearly all actives have a fitted effect of over 55% in size
#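 HEK293 cells carry an SMN2 […]–luciferase reporter in which exon 7 inclusion puts luciferase in frame. Cells were plated 10-12 h before compound addition, then incubated 30-36 h at 37C. ONE-Glo luminescence was read; sodium butyrate at 4.5 mM final served as control.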
# FLuc modulator – qHTS profiling assay for firefly luciferase inhibitor/activator using purifed enzyme and Km concentrations of substrates (counterscreen for miR-21 project) | Luciferin 4-monooxygenase (Photinus pyralis), P08659 | purified FLuc, Km substrates, luminescence inhibition | Potency, µM (highest dose often 57.5 µM), without a hit: at the highest dose activity change, negative = inhibition, hits mostly inhibitors | hit rate 6.9% among 360,000;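 note: plate controls were vehicle for no effect and reference inhibitor for full effect; nearly all actives have a fitted effect of over 55% in size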
# Target sequence (P08659 whole entry, looked up): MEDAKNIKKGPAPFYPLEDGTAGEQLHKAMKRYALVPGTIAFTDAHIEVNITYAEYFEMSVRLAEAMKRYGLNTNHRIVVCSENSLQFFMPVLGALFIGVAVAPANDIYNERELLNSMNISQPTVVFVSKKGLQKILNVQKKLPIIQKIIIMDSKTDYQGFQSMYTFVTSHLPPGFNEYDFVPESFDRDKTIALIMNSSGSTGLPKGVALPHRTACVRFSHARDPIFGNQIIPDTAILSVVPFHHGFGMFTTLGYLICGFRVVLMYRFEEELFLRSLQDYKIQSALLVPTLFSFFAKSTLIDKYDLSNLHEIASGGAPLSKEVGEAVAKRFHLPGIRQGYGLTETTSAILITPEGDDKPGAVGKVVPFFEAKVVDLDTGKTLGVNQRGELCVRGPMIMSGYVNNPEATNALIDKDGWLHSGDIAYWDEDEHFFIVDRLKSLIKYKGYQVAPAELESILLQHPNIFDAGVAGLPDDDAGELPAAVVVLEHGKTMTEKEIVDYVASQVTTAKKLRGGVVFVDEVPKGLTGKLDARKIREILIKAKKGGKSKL
#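 Biochemical qHTS of compounds, final roughly 60 µM downward over six points, against 10 nM purified firefly luciferase using Km concentrations of substrates (10 uM D-luciferin, 10 uM ATP) in Tris acetate pH 7.5 buffer; luminescence output.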
# * = called active by the depositor; ? = inconclusive; · = not tested or not shown; [ ] = remark or other dose. The list is not random: actives were taken first. Their share in the collection is about 7.3%. Calls come from the whole dose curve; as a rule, active = well fitted curve in the direction sought with a large enough effect; inconclusive = small, poorly fitted or top-dose-only effect, or another doubt; inactive = no such curve, though single readings can be large; an effect the other way counts as inactive or inconclusive. Potency is the fitted concentration of half-maximal effect.
SMILES,Luc counter,NPC1 prom act,ELG1 genotox,Rab9 promoter act,SMN2 splice enh,FLuc modulator
O=C1/C(=C/c2ccc(O)cc2)SC(=S)N1CC1CCCO1 (configuration not stated),·,-4.6%,0.6%,22.9%,·,?
CC(=O)Nc1cc2c(s1)c1cnn(Cc3ccccc3F)c(=O)c1n2C,·,0.9%,·,-2.0%,·,6.5%
COc1ccc(C(=O)Nc2ccc3c(c2)N(C2CCCC2)C(=O)c2ccccc2S3)cc1OC,·,·,·,·,·,3.8%
CCCN(CCC)C(=O)Cn1c(=O)n(-c2ccc(C)cc2)c(=O)c2ccc(C(=O)NCc3ccccc3Cl)cc21,·,·,·,·,5.0%,-0.3%
Cc1ccc2nc(-c3ccc(NC(=O)c4ccccc4S(C)(=O)=O)cc3)sc2c1,·,·,·,·,·,21.3µM*
CC(=O)Nc1cccc(C(=O)N/N=C/c2ccc(F)cc2)c1,-7.4%,2.82µM*,16.4µM*,1.41µM*,26.8%[1.84 µM],6.01µM*
CC(=O)c1ccc(NC(=O)C2CC(=O)N(Cc3ccccc3)C2)cc1 (configuration not stated),-4.5%,?,18.4µM*,?,?,9.53µM*
CCc1ccccc1Nc1cc(C(=O)NC(C)c2ccccc2)c2ccccc2n1 (configuration not stated),·,·,·,·,-15.6%,?
O=c1[nH]c2ccccc2nc1/C=C(\O)c1cccs1,-23.8%,3.98µM*,?,3.16µM*,·,?
CN(C)c1cccc(C(=O)N/N=C/c2ccsc2)c1,1.8%,3.16µM*,?,3.55µM*,11.2µM*,3.01µM*
Cc1ccccc1OCCSc1nnc(-c2ccc([N+](=O)[O-])cc2)o1,·,·,·,·,·,-6.5%
CCOc1ccc(N(CC)S(=O)(=O)N2CCCC(C(=O)NCc3ccccc3Cl)C2)cc1 (configuration not stated),·,·,·,·,·,-13.8%
COc1cccc(/C=N/Nc2nc(-c3cccnc3)nc3ccccc23)c1,·,2.9%,4.0%,12.6%,·,1.51µM*
CSc1cccc(NC(=O)CC(c2ccc(F)cc2)N2Cc3ccccc3C2=O)c1 (configuration not stated),·,·,·,·,·,-10.6%
N=C1C(c2nc3ccccc3s2)=C(O)CN1Cc1ccco1,2.5%,?,9.2µM*,?,?,?
O=C(NCc1csc(-c2cccs2)n1)c1ccccc1,·,?,11.8%,23.4%,·,?
Cc1ccccc1Nc1nc(N)nc(COC(=O)c2cccn2C)n1,-3.3%,3.55µM*,16.4µM*,?,11.2µM*,16.9µM*
O=C(Nc1ccc2nc(-c3ccccc3)[nH]c2c1)c1ccco1,-2.5%,?,?,?,15.8µM*,10.7µM*
CCOC(=O)CNc1c(-c2ccc(O)cc2)nc2ccc(Cl)cn12,-8.1%,20.2%,?,28.8%,38.0%,15.1µM*
Cc1cc(N2CCN(C)CC2)nc2ccc(NC(=O)c3ccc(C(C)(C)C)cc3)cc12,·,·,·,·,-96.7%,?
CCOc1ccc(N=Cc2c(C)[nH]n(-c3nc4ccccc4[nH]3)c2=O)cc1,8.91µM*,25.1%,3.4%,?,11.5%,8.49µM*
Cc1cccc(NC(=O)c2sc3nc4c(cc3c2N)CCCCCC4)c1C,·,·,·,·,-2.3%,0.0%
CCOC(=O)COc1ccc(CC)cc1C(=O)c1ccn2nc(-c3ccc(Cl)cc3)cc2n1,·,·,·,·,17.7%,0.1%
CCOc1ccccc1NC(=O)Cn1nnc2sc3c(c2c1=O)CCC(C(C)(C)C)C3 (configuration not stated),·,·,·,·,-14.1%,-2.1%
Cc1cc(C=C2C(=O)c3ccccc3C2=O)c(C)n1C,-4.4%,1.3%,?,0.2%,?,3.01µM*
SMILES,Luc counter,NPC1 prom act,ELG1 genotox,Rab9 promoter act,SMN2 splice enh,FLuc modulator
O=C(Nc1ccccc1)Nc1ccc2snnc2c1,-3.2%,?,-1.9%,?,11.2µM*,10.7µM*
Nc1ccc2nc(N3CCOCC3)sc2c1,-27.6%,?,?,2µM*,15.8µM*,?
Cc1ccc(-c2n[nH]c3c2C(c2cccs2)N(c2ccc(Cl)cc2)C3=O)cc1 (configuration not stated),·,·,·,·,-53.9%,4.4%
CCn1c2ccccc2c2cc(CN3CCN(Cc4ccccc4Cl)CC3)ccc21,·,·,·,·,-8.4%,-0.7%
Cc1nnc(NC(=O)c2ccco2)s1,3.4%,-1.2%,7.2%,2.4%,5.6%,0.1%
CC(=O)c1ccc(Nc2ccc(-c3ccccc3C)nn2)cc1,-4.8%,?,?,1.58µM*,11.2µM*,9.53µM*
CCc1ccc(N=C2NC(=O)CC(C(=O)Nc3ccc(OC)cc3)S2)cc1 (configuration not stated),·,·,·,·,-3.4%,-1.9%
Cc1cc(NC(=O)Nc2ccc(C)c(C)c2)no1,6.9%,21.4%,?,?,·,13.5µM*
Cc1ccc(/C=N/NC(=O)CNC(=O)c2cccs2)o1,-4.1%,0.2%,0.5%,2.6%,0.9%,-2.7%
CN(C)S(=O)(=O)c1ccc2c(c1)N(CC(=O)N1CCN(c3ccccc3F)CC1)CCS2,·,·,·,·,·,-7.2%
COc1ccc(Nc2oc(COc3cccc(C)c3)nc2C#N)cc1,-2.4%,?,16.4µM*,?,18.7%,5.36µM*
Cc1cccc(C(=O)Oc2ccc(/C=N/NC(=O)c3ccc(O)cc3)cc2)c1,·,-2.4%,5.4%,3.8%,·,?
O=C(Nc1ccccc1)Nc1cccc2nsnc12,?,4.47µM*,?,3.16µM*,11.2µM*,7.57µM*
CCOC(=O)c1c(C)[nH]c(C(=O)OCC(=O)c2ccccc2)c1C,·,0.501µM*,0.92µM*,0.447µM*,·,0.849µM*
Cc1ccc(C(=O)NC(=S)N2CCN(c3ccc([N+](=O)[O-])cc3)CC2)cc1,-0.2%,-1.1%,-2.1%,-2.5%,-18.1%,3.6%
CCCCNc1nc(SC)nc2nc[nH]c12,-1.8%[7.66 µM],·,·,·,-22.3%[9.22 µM],·
CCOc1ccc(CC(=O)Nc2c(C(=O)c3ccccc3)oc3ccc(OC)cc23)cc1OCC,·,·,·,·,-3.6%,-1.3%
COC(=O)c1nn(-c2ccccc2)nc1-c1nn(-c2ccccc2)nc1C(=O)OC,3.6%,9.1%,?,5.7%,3.6%,2.39µM*
Cn1nc(-c2ccccc2F)c2cc(C(=O)Nc3ccc4c(c3)OCCO4)sc21,-4.7%,-3.0%,10.5%,10.3%,28.5%,9.53µM*
CC(=O)NCc1ccc(-c2csc(-c3cccs3)n2)cc1,·,2µM*,?,2.24µM*,·,5.36µM*
COc1cc2cc(/C=C/C(=O)c3ccco3)c(Cl)nc2cc1OC,-5.6%,-3.5%,6.7%,-6.5%,?,-5.1%
Cc1cc(N/C=C\c2nnnn2-c2ccccc2)no1,-1.7%,10.6%,12.5%,1.9%,29.6%,?
O=C(COc1ccccc1)Nc1cccc(-c2nnc(-c3ccccc3)o2)c1,-3.6%,?,-8.5%,28.2%,?,12µM*
